Screening data: PubChem BioAssay, The Scripps Research Institute Molecular Screening Center
DAX1 inh-1 – inhibitors of human orphan nuclear receptor DAX1 (NR0B1); P51843; HEK293 Gal4-DAX1 luciferase reporter, luminescence; inhibition, % at 6.75 µM; hit rate 0.99% among 340,000; AID 504766;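 active = inhibition above the mean over all tested compounds plus 3 SD, cut at about 4.2% in these data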;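 note: 0% = DAX1-transfected cells with DMSO and 100% = empty-vector control cells with DMSO; inhibition shows as a rise in luminescence from relieved DAX1 repression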
Target sequence (P51843 207-470 limits assumed): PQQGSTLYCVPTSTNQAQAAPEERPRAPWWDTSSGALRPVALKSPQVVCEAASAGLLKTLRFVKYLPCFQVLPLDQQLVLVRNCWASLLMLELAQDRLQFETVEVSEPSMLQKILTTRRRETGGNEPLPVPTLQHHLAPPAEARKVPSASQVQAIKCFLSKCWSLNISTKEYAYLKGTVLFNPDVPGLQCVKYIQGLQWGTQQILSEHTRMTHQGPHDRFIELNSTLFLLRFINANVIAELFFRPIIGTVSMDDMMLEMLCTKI
hcDAF-12 act – activators of H. contortus DAF-12 nuclear receptor; HEK293 hcDAF-12 lit1-tk-luc reporter, luminescence; 0% DMSO, 100% Δ7-dafachronic acid; activation, % at 6.8 µM; hit rate 1.4% among 370,000; AID 652067;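 active = activation above the mean of all tested compounds plus 3 SD, cut at about 5.5% in these data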;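 note: 100% = response to 3 µM Δ7-dafachronic acid high control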
hgDAF12 agonist – activates the H. glycines DAF-12 receptor ligand-binding domain | HEK293 GAL4-hgDAF12 UAS-luciferase reporter, agonist luminescence; normalized to butyrate control | activation, % at 6.8 µM | hit rate 1.8% among 370,000 | AID 687014;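 active = activation above a cutoff set at the mean of all screened compounds plus 3 SD, cut at about 10% in these data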;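 note: 0% = DMSO wells and 100% = sodium butyrate wells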
SMARCA2 act – activators of SMARCA2 function; MG213 cells, MMTV-luciferase reporter, dexamethasone, overnight; activation, % at 9.1 µM; hit rate 1% among 370,000; in the data active = activation above about 7.8%;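 note: 0% = vehicle wells and 100% = reference activator wells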
ssDAF12 agonist – activators of S. stercoralis DAF-12 nuclear receptor. HEK293 ssDAF-12/GRIP1 lit1-tk-luc reporter, luminescence; % of 3 µM dafachronic acid response. activation, % at 6.8 µM. hit rate 1% among 370,000;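 active = activation above the mean over all tested compounds plus 3 SD, cut at about 0.9% in these data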;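 note: 0% = DMSO-only wells and 100% = 3 µM delta7-dafachronic acid wells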
DAX1 inh-2 – inhibitors of DAX1 repression of SF-1 activated StAR promoter | inhibition, % at 6.8 µM | AID 652010 | HEK293T StAR-luciferase reporter, SF-1/DAX-1 repression relief | hit rate 1.1% among 370,000;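 active = inhibition above the mean over all tested compounds plus 3 SD, cut at about 3.6% in these data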;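 note: 0% = DAX-1 cells with DMSO and 100% = cells lacking DAX-1 with DMSO; higher inhibition means more luminescence from relief of DAX-1 repression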
hgDAF12 conf – hgDAF-12 agonism, confirmation assay; activation, % at 6.8 µM; hit rate 80% among 3,300; HEK293 GAL4-hgDAF12 luciferase reporter, agonist mode; percent of butyrate response; shares compounds with hgDAF12 agonist;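 active = mean activation over triplicate wells above the hit cutoff derived from the earlier primary screen, cut at about 11% in these data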;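 note: 0% = DMSO low control and 100% = 2 mM sodium butyrate high control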
LXR ag 2 – LXR-beta agonism as DAF-12 counter-screen; 3,300 tested, under 10 active; shares compounds with hgDAF12 agonist; activation, % at 6.8 µM; HEK293 Gal4-LXR luciferase reporter, 24 h; AID 743051;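 active = mean activation of the triplicate above a set limit carried over from the primary screen, none filed active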
Target sequence (P55055 whole entry, looked up, the tested form may be a part): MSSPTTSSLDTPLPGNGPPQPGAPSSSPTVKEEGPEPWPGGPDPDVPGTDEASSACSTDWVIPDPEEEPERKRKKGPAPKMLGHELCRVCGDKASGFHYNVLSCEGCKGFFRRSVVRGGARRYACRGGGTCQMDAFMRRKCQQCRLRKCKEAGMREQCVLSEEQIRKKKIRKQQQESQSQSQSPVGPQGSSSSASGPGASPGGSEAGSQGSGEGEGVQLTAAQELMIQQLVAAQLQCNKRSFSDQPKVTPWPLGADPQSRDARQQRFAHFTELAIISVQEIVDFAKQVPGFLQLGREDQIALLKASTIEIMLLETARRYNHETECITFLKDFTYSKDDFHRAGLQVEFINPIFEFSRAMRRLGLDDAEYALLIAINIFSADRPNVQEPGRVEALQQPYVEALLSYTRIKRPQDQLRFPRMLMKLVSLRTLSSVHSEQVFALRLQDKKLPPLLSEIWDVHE
* hit, by the source's call; x = not tested or not shown. Rows were chosen to be rich in hits. Some 4.8% of all compounds tested hit in one or more screens of this group.

SMILES	DAX1 inh-1	hcDAF-12 act	hgDAF12 agonist	SMARCA2 act	ssDAF12 agonist	DAX1 inh-2	hgDAF12 conf	LXR ag 2
O=C(CC1CCCCC1)NCCOc1ccccc1	2.8	-1.3	4.8	6.0	-2.0	0.3	x	x
O=C(Nc1ccc(Cl)cc1Cl)OC1CCC12CCC(c1ccccc1)CC2 (stereo unspecified)	x	-1.6	-1.0	x	-1.2	x	x	x
COc1ccc(NC(=O)c2cc(-c3cccc(OC)c3)on2)cc1	-0.1	-0.4	-2.1	-1.2	-0.3	-0.1	x	x
Fc1ccccc1Cn1nnc(-c2ccc3c(c2)OCO3)n1	4.0	5.3	13.9*	5.0	1.3*	3.7*	18.7*	0.9
C[C@@H](C(=O)Nc1ccc2c(c1)OCCO2)n1nnc2ccccc2c1=O	2.0	1.9	13.5*	7.8	0.2	0.8	13.7*	0.7
CCCC(=O)N(Cc1cc(=O)[nH]c2ccccc12)c1ccc(C)cc1	-0.5	3.0	0.3	-1.0	-0.2	-1.0	x	x
C/C(=C\C(=O)c1sccc1Cl)N(C)C	0.9	3.3	14.7*	5.6	0.2	2.8	2.8	0.1
CC1=NN(C(=O)c2ccc(C)o2)C(O)(c2ccccc2)C1 (stereo unspecified)	2.0	3.9	16.6*	3.0	-0.3	3.9*	-0.8	0.0
Nc1ccc2c(c1)Cc1cc(N)c(Cl)cc1-2	3.0	3.9	15.2*	0.3	-0.5	2.5	12.1*	0.4
O=C(Nc1ccc(-c2nc3cccnc3s2)cc1)c1ccc(Cl)nc1	1.3	0.2	3.8	0.4	-0.8	1.4	x	x
O=C(NC1CCCC1)C(C1CC1)n1c(-c2cc3ccccc3[nH]2)nc2ccccc21 (stereo unspecified)	x	5.6	21.6*	2.5	1.0*	2.7	14.4*	0.5
c1ccc2c(c1)CCCN2Cc1nnnn1CC1CCCO1 (stereo unspecified)	-1.8	4.9	3.1	-1.6	-0.2	0.4	x	x
Cc1ccc2nc(-c3ccc(NC(=O)COCC(=O)O)cc3)sc2c1	3.2	4.5	16.0*	2.3	0.3	3.0	10.7*	0.5
Clc1ccc(-c2nnc(SCc3cccc4ccccc34)n2Cc2ccco2)cc1	x	-1.7	1.6	1.6	-2.0	-2.0	x	x
O=C(N=C1SCC(=O)N1c1ccccc1Cl)c1ccco1	3.3	2.1	8.2	4.9	-0.8	1.3	x	x
Cc1nc(N)sc1C(=O)N/N=C/c1ccccc1[N+](=O)[O-]	x	1.9	13.9*	4.2	-1.2	1.9	9.5	0.4
S=C(NCCN1CCOCC1)Nc1ccc(Nc2ccccc2)cc1	-0.9	0.0	2.4	-2.5	-0.9	-0.9	x	x
CCOC(=O)CC[C@@H]1CC[C@]2(CCCN(Cc3ccc(Cl)cc3)C2)O1	x	1.2	1.9	-0.2	-0.5	0.4	x	x
COc1ccc(/C=C/C2=Nc3ccccc3NC(C)(C)C2)cc1OC	2.8	5.5	15.7*	3.3	1.0*	2.0	6.8	0.2
CNc1snc(C)c1C(=O)OC(C)C(=O)Nc1cccc(OC)c1 (stereo unspecified)	-0.3	-3.2	-0.9	-2.8	-1.5	-2.5	x	x
Cc1cc(=O)[nH]c(SCC(=O)Nc2cccc(Cl)c2F)n1	x	-2.2	-0.9	-2.0	-1.7	-0.6	x	x
COCC(=O)N[C@H]1C[C@@H]2O[C@@H](CO)CC[C@@H]2O[C@@H]1CCc1ccc(-c2ccccc2)cc1	x	-2.4	0.7	-2.5	-0.8	-1.1	x	x
COc1ccc2nc(N3C(=O)C(O)=C(C(=O)c4ccco4)C3c3ccc(C)o3)sc2c1 (stereo unspecified)	2.1	0.9	6.2	2.1	-0.4	1.1	x	x
COC(=O)[C@H]1C[C@@]2(N3CCCCC3)c3ccccc3N[C@H]2N1S(=O)(=O)c1ccc([N+](=O)[O-])cc1	x	-2.0	4.2	-3.4	-0.6	-0.7	x	x
Cc1ccccc1NC(=S)N/N=C/c1ccc(O)cc1O	3.9	3.9	20.3*	2.8	-0.1	0.8	7.1	0.3
SMILES	DAX1 inh-1	hcDAF-12 act	hgDAF12 agonist	SMARCA2 act	ssDAF12 agonist	DAX1 inh-2	hgDAF12 conf	LXR ag 2
O=C(NC1CCCC1)c1cc(-c2cccs2)on1	4.7*	6.1*	47.4*	1.4	0.4	2.5	42.7*	0.8
COC(=O)c1cc(NC(=O)c2c(Cl)cnn2C)cc(C(=O)OC)c1	-1.7	-2.0	-0.8	-2.5	-1.2	0.0	x	x
O=C(c1cc(-c2ccc(O)cc2)on1)N1CCCC1	1.8	4.9	14.9*	6.5	0.7	2.6	13.3*	0.8
COc1ccc(-c2cc(C(=O)N3CCCC3)no2)cc1	-1.8	4.7	13.6*	1.6	0.1	1.7	10.0	0.6
Cc1ccc(C(=O)Nc2ccc(SC(F)F)cc2)s1	2.5	5.3	19.7*	-1.2	-0.5	4.2*	12.7*	0.6
O=C(Nc1ccccc1C(F)(F)F)c1cc(-c2cccc(O)c2)on1	0.5	-0.5	3.5	1.4	-0.8	1.1	x	x
CN1CCN(c2ccc(NC(=O)c3ccc(-c4ccccc4F)o3)cc2)CC1	2.0	5.4	24.0*	3.8	1.4*	4.4*	17.3*	0.8
C/C(=N\NC(=O)c1ccccc1)c1cccc(Br)c1	1.7	2.9	14.4*	2.3	0.3	1.0	7.0	0.3
O=C(OCC#CCSc1nnc(-c2cccc3ccccc23)o1)c1ccc(Cl)c(C(F)(F)F)c1	x	-0.4	-1.1	x	-1.8	x	x	x
O=c1[nH]c2ccccc2nc1-c1ccccc1	-0.1	0.3	15.8*	-1.0	-0.1	1.4	7.2	0.1
CCCCCCCCCC1NC(C(=O)O)Cc2c1[nH]c1ccccc21 (stereo unspecified)	-0.5	1.3	-0.7	2.3	-0.6	-0.9	x	x
COC(=O)[C@]12C[C@H](CC(=O)NCc3ccc(OC)c(OC)c3)C(=O)N(Cc3cccc4ccccc34)C1=C[C@H](COCc1ccccc1)O[C@@H]2C	x	-4.8	0.2	-5.2	-1.8	-1.5	x	x
O=C(O)c1ccc(COc2ccccc2Cl)cc1	-0.3	-1.5	5.6	0.3	-1.2	0.5	x	x
O=C(Cc1ccccc1[N+](=O)[O-])NCc1ccccc1Cl	0.5	4.0	13.7*	3.7	0.1	3.5	13.7*	0.4
CCCN1CCCCC(NC(=O)c2ccc(-c3ccccc3)cc2)C1=O (stereo unspecified)	x	1.6	7.1	0.3	-1.0	0.0	x	x
COC(=O)[C@]12C[C@H](CC(=O)N3CCCCC3)C(=O)N(Cc3ccc4c(c3)OCO4)C1=C[C@H](C(C)C)O[C@@H]2C1CC1	x	-1.6	-0.3	1.1	-1.6	-1.0	x	x
Cc1ccc(NC(=O)c2ccc(F)cc2)cc1S(=O)(=O)N1CCCCCC1	-1.2	-3.5	-4.9	-5.2	-2.1	-1.4	x	x
N#Cc1ccc(C(=O)Nc2nc3ccccc3[nH]2)cc1	0.1	2.3	16.0*	6.4	0.3	2.1	11.3*	0.7
